# The supplement of paper PMC6897291
# Assays:
# U-2932 [1] = assay: growth inhibition by drug alone (1 - RLU/untreated control) (fraction); higher = stronger inhibition; details: 177Lu-lilotomab satetraxetan 0 ug/ml
# In short: (§1)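 A radiolabelled anti-CD37 antibody conjugate (~600 MBq/mg) was applied for 18 h at 0.5 µg/ml to RIVA and 1 µg/ml to U-2932 cells, with untreated cells run alongside. All cells were washed and seeded at 3,000 cells/well onto library-printed plates at 10/100 nM (RIVA) or 10/1,000 nM (U-2932). Growth inhibition was based on RealTime-Glo luminescence compared with untreated no-drug wells. Daily reads began on day 3 after 1 h at 37°C, with each value being 1 − RLU/mean of the 48 such wells on that plate.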
# RIVA [2] = assay: as above; details: 177Lu-lilotomab satetraxetan 0 ug/ml
# In short: as §1
# U-2932 [3] = assay: growth inhibition by drug plus 177Lu-lilotomab satetraxetan (1 - RLU/untreated control) (fraction); higher = stronger inhibition; details: 177Lu-lilotomab satetraxetan 1 ug/ml
# In short: as §1
# RIVA [4] = assay: as above; details: 177Lu-lilotomab satetraxetan 0.5 ug/ml
# In short: as §1
Compound,"growth inhibition by drug alone (U-2932 [1]; 10 nM, time (day): 3)","growth inhibition by drug alone (U-2932 [1]; 10 nM, time (day): 4)","growth inhibition by drug alone (U-2932 [1]; 10 nM, time (day): 5)","growth inhibition by drug alone (U-2932 [1]; 10 nM, time (day): 6)","growth inhibition by drug alone (U-2932 [1]; 1000 nM, time (day): 3)","growth inhibition by drug alone (U-2932 [1]; 1000 nM, time (day): 4)","growth inhibition by drug alone (U-2932 [1]; 1000 nM, time (day): 5)","growth inhibition by drug alone (U-2932 [1]; 1000 nM, time (day): 6)","growth inhibition by drug alone (RIVA [2]; 10 nM, time (day): 3)","growth inhibition by drug alone (RIVA [2]; 10 nM, time (day): 4)","growth inhibition by drug alone (RIVA [2]; 10 nM, time (day): 5)","growth inhibition by drug alone (RIVA [2]; 10 nM, time (day): 6)","growth inhibition by drug alone (RIVA [2]; 100 nM, time (day): 3)","growth inhibition by drug alone (RIVA [2]; 100 nM, time (day): 4)","growth inhibition by drug alone (RIVA [2]; 100 nM, time (day): 5)","growth inhibition by drug alone (RIVA [2]; 100 nM, time (day): 6)","growth inhibition by drug plus 177Lu-lilotomab satetraxetan (U-2932 [3]; 10 nM, time (day): 3)","growth inhibition by drug plus 177Lu-lilotomab satetraxetan (U-2932 [3]; 10 nM, time (day): 4)","growth inhibition by drug plus 177Lu-lilotomab satetraxetan (U-2932 [3]; 10 nM, time (day): 5)","growth inhibition by drug plus 177Lu-lilotomab satetraxetan (U-2932 [3]; 10 nM, time (day): 6)","growth inhibition by drug plus 177Lu-lilotomab satetraxetan (U-2932 [3]; 1000 nM, time (day): 3)","growth inhibition by drug plus 177Lu-lilotomab satetraxetan (U-2932 [3]; 1000 nM, time (day): 4)","growth inhibition by drug plus 177Lu-lilotomab satetraxetan (U-2932 [3]; 1000 nM, time (day): 5)","growth inhibition by drug plus 177Lu-lilotomab satetraxetan (U-2932 [3]; 1000 nM, time (day): 6)","growth inhibition by drug plus 177Lu-lilotomab satetraxetan (RIVA [4]; 10 nM, time (day): 3)","growth inhibition by drug plus 177Lu-lilotomab satetraxetan (RIVA [4]; 10 nM, time (day): 4)","growth inhibition by drug plus 177Lu-lilotomab satetraxetan (RIVA [4]; 10 nM, time (day): 5)","growth inhibition by drug plus 177Lu-lilotomab satetraxetan (RIVA [4]; 10 nM, time (day): 6)","growth inhibition by drug plus 177Lu-lilotomab satetraxetan (RIVA [4]; 100 nM, time (day): 3)","growth inhibition by drug plus 177Lu-lilotomab satetraxetan (RIVA [4]; 100 nM, time (day): 4)","growth inhibition by drug plus 177Lu-lilotomab satetraxetan (RIVA [4]; 100 nM, time (day): 5)","growth inhibition by drug plus 177Lu-lilotomab satetraxetan (RIVA [4]; 100 nM, time (day): 6)"
N#CC[C@H](C1CCCC1)n1cc(-c2ncnc3[nH]ccc23)cn1,0.018,0.0281,-0.0548,-0.139,-0.0929,-0.0506,-0.111,-0.125,0.0229,-0.0212,-0.0792,-0.268,-0.143,-0.098,-0.128,-0.247,0.00599,0.0333,-0.193,0.112,-0.166,-0.0146,-0.0674,-0.122,0.32,0.445,0.469,0.488,0.269,0.379,0.376,0.348
CC(C)C[C@H](NC(=O)CNC(=O)c1cc(Cl)ccc1Cl)B(O)O,-0.0591,-0.0376,0.0132,0.111,0.983,0.984,0.984,0.985,-0.217,-0.196,-0.201,-0.298,0.177,0.166,0.0904,-0.0331,-0.0412,-0.00704,0.027,0.197,0.984,0.985,0.985,0.987,0.38,0.491,0.522,0.525,0.656,0.686,0.668,0.59
C=CC(=O)N1CCC[C@@H](n2nc(-c3ccc(Oc4ccccc4)cc3)c3c(N)ncnc32)C1,0.341,0.519,0.583,0.634,0.502,0.623,0.729,0.832,0.676,0.716,0.705,0.642,0.897,0.908,0.915,0.923,0.46,0.56,0.568,0.6,0.639,0.723,0.791,0.845,0.764,0.828,0.848,0.853,0.872,0.9,0.919,0.934
C=CCn1c(=O)c2cnc(Nc3ccc(N4CCN(C)CC4)cc3)nc2n1-c1cccc(C(C)(C)O)n1,0.112,0.069,-0.0363,-0.19,0.86,0.895,0.914,0.936,-0.0778,-0.0715,-0.175,-0.482,-0.508,-0.354,-0.45,-0.813,-0.0165,0.0521,0.116,0.141,0.884,0.926,0.954,0.971,0.447,0.527,0.532,0.552,-0.0318,0.133,0.152,0.222
CC(C=CC(=O)NO)=CC(C)C(=O)c1ccc(N(C)C)cc1 (centres undefined) [Trichostatin A (TSA)],0.0657,0.0558,0.00424,-0.0676,0.98,0.983,0.983,0.983,0.0108,-0.0626,-0.0672,-0.162,0.651,0.317,0.223,0.132,0.0166,0.0461,0.0335,0.0848,0.981,0.983,0.984,0.984,0.467,0.537,0.547,0.561,0.854,0.798,0.783,0.763
Nc1ccc(-c2ccc3ncc4ccc(=O)n(-c5cccc(C(F)(F)F)c5)c4c3c2)cn1 [Torin 2],0.465,0.318,0.24,0.244,0.937,0.963,0.974,0.981,0.402,0.267,0.158,-0.141,0.769,0.804,0.808,0.781,0.305,0.238,0.247,0.312,0.953,0.97,0.98,0.986,0.613,0.549,0.527,0.515,0.838,0.874,0.881,0.887
O=C(O)C(=O)O.[NH-]C1CCCCC1[NH-].[Pt+2] (centres undefined) [Oxaliplatin (Eloxatin)],0.138,0.113,-0.0491,-0.0738,0.613,0.565,0.489,0.46,0.335,0.288,0.293,0.22,-0.171,-0.0865,-0.121,-0.155,0.123,0.163,0.223,0.284,0.675,0.638,0.604,0.608,0.6,0.598,0.621,0.626,0.453,0.516,0.534,0.531
"Cc1cc(Nc2cc(N3CCN(C)CC3)nc(Sc3ccc(NC(=O)C4CC4)cc3)n2)n[nH]1 [VX-680 (MK-0457, Tozasertib)]",0.0135,-0.0133,-0.0455,-0.102,0.116,0.0957,0.0508,0.219,-0.0364,-0.0738,-0.11,-0.195,-0.135,-0.125,-0.0167,0.173,-0.00926,0.0675,0.118,0.172,0.272,0.279,0.311,0.494,0.594,0.628,0.652,0.658,0.458,0.547,–,–
